Inconclusive results are not listed. Calls of active or inactive are those of the source. Unless noted, calls follow the shape of the dose curve; as a rule, active = well fitted curve in the direction sought with a large enough effect in the repeat runs; inconclusive = weak or mixed curves; inactive = no such curve, though single readings can be large; an effect the other way counts as inactive or inconclusive.
Assays:
[1] = target: Nuclear receptor subfamily 1 group I member 3 (Homo sapiens) (UniProt Q14994); assay: qHTS assay to identify small molecule agonists of the constitutive androstane receptor (CAR) signaling pathway (AID 1224839); also: nearly all actives have a fitted effect of over 15% in size; also: potency is read from the fitted curve at half-maximal effect
Sequence of Nuclear receptor subfamily 1 group I member 3 (Homo sapiens) (Q14994 whole entry, looked up): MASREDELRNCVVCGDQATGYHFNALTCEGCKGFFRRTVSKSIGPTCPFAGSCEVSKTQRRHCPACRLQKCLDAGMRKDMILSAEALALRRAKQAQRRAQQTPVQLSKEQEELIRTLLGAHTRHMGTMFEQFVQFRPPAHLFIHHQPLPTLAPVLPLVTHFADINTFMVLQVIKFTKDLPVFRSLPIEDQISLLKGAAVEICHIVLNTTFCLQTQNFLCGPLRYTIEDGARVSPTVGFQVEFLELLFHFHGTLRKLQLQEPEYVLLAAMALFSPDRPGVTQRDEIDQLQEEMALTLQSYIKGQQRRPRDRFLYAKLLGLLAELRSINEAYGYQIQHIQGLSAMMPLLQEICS
In short: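 Double-stable HepG2 cells (hCAR, CYP2B6-2.2kb) seeded 4 h before compound addition. Exposure 24 h with 0.75 uM PK11195 final. Luciferase detected by ONE-Glo.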

[2] = qHTS assay to identify small molecule antagonists of the estrogen related receptor signaling pathway with the pleiotropic PPARgamma coactivator (PGC) from Tox21 10K library - cell viability counter screen (AID 1224840; active = well fitted cell-killing curve with a large enough effect in the repeat runs, not every such curve was filed as active; also: nearly all actives have a fitted effect of over 40% in size)
In short: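 Readout: fluorescence intensity from CellTiter-Fluor after 30 min at 37 C/5% CO2. Preceded by 17.5 h treatment of PGC/ERR cells with DMSO-dissolved compounds, added 6 h post-seeding.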

[3] = qHTS assay to identify small molecule antagonists of the estrogen related receptor signaling pathway with the pleiotropic PPARgamma coactivator (PGC) from Tox21 10K library (AID 1224841; call rule not given here; also: actives are mostly falling curves and most rising ones were filed inactive; nearly all actives have a fitted effect of over 50% in size)
In short: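 One-Glo luminescence, measured after half an hour at room temperature, quantified reporter output of PGC/ERR cells. These had been plated at 2,000 per well, incubated 6 h, dosed with compounds in DMSO, then kept 18 h at 37 C.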

[4] = qHTS assay to identify small molecule agonists of the estrogen related receptor signaling pathway with the pleiotropic PPARgamma coactivator (PGC) from Tox21 10K library (AID 1224842); also: nearly all actives have a fitted effect of over 15% in size
In short: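 PGC/ERR reporter cell line, 2,000 cells per well, incubated 6 h at 37 C before 23 nL compound in DMSO was added. After 18 h at 37 C, One-Glo luminescence read following 30 min at room temperature.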

[5] = target: Thyrotropin receptor (Homo sapiens) (UniProt P16473); assay: qHTS assay to identify small molecule agonists of the thyroid stimulating hormone receptor (TSHR) signaling pathway (AID 1224843; calls by dose curve; also: nearly all actives have a fitted effect of over 45% in size)
Sequence of Thyrotropin receptor (Homo sapiens) (P16473 whole entry, looked up): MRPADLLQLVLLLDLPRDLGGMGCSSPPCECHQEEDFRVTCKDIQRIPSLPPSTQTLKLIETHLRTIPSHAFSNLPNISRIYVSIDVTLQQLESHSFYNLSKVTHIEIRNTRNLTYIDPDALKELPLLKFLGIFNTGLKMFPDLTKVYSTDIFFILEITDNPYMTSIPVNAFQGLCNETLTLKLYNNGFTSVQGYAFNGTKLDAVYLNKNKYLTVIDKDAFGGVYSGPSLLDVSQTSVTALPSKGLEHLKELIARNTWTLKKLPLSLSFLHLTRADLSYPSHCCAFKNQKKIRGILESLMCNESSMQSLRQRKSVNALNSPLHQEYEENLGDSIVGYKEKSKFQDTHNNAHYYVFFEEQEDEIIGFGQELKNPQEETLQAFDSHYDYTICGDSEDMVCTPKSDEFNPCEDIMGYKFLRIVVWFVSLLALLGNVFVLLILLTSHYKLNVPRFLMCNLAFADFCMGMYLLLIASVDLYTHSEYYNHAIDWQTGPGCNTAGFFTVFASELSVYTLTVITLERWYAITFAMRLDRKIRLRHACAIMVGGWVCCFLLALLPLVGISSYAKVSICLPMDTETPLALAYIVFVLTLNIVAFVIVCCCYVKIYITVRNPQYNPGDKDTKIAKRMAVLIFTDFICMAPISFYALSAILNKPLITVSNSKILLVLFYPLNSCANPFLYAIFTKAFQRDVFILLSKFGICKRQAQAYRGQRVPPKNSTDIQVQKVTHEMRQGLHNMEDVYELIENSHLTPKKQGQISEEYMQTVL
In short: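 HEK293/TSHR, 800 cells/well; cpd 30 min RT; add cAMP-d2 + anti-cAMP-cryptate, 1 h RT; fluorescence read on plate reader. 15-pt titration, n=3.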

[6] = qHTS assay to identify small molecule agonists of the hypoxia (HIF-1) signaling pathway - cell viability counter screen (AID 1224844; calls by dose curve; also: nearly all actives have a fitted effect of over 50% in size; also: potency is read from the fitted curve at half-maximal effect)
In short: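 In this counter screen, HRE-bla ME-180 cell viability after 17 hrs of compound exposure at 37C was read by CellTiter-Glo luminescence, multiplexed with the beta-lactamase reporter measurement.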

[7] = qHTS assay to identify small molecule agonists of the hypoxia (HIF-1) signaling pathway (AID 1224846; active = well fitted activation curve with a large enough effect in the signal ratio in the repeat runs, not every such curve was filed as active; the % refers to the signal ratio)
In short: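 ME-180 HRE-bla reporter cells; compounds in DMSO, 17 h at 37C; read-out beta-lactamase via CCF4-AM FRET.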

[8] = qHTS assay to identify small molecule agonists of H2AX - cell viability counter screen (AID 1224847; calls by dose curve; also: nearly all actives have a fitted effect of over 30% in size; also: potency is read from the fitted curve at half-maximal effect)
In short: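 Quantitative HTS viability measurement: CHO-K1 wild-type cells in serum (10% FBS) medium, short 3 hr drug exposure at 37C with 0.76% DMSO, CellTiter-Glo luminescent detection.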

[9] = qHTS assay to identify small molecule antagonists of the estrogen related receptor (ERR) signaling pathway from Tox21 library (AID 1224848); also: nearly all actives have a fitted effect of over 50% in size; also: potency is read from the fitted curve at half-maximal effect
In short: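 Compounds dissolved in DMSO are pin-transferred onto ERR reporter cells (2,000 per well) that have settled for 6 h at 37 C. Plates then incubate 18 h at 37 C before ONE-Glo luciferase reagent and a luminescence read 30 min later.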

[10] = qHTS RealTime-Glo MT Cell Viability Assay in HepG2 cells - 24 hour (AID 1224867); also: nearly all actives have a fitted effect of over 50% in size; also: potency is read from the fitted curve at half-maximal effect
In short: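 HepG2 cells were seeded at 600 cells/well together with NanoLuc luciferase and a cell-permeant prosubstrate, preincubated 5 h at 37 C/5% CO2, then pin-dosed with compounds in DMSO. Nonlytic luminescence from viable cells was read at each time point.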

[11] = qHTS RealTime-Glo MT Cell Viability Assay in HEK293 cells - 32 hour (AID 1224868); also: nearly all actives have a fitted effect of over 50% in size; also: potency is read from the fitted curve at half-maximal effect
In short: (§1)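 HEK293 cells were seeded at 600 cells/well together with NanoLuc luciferase and cell-permeant prosubstrate, preincubated 5 h at 37 C/5% CO2, then given compound in DMSO by pintool. Luminescence from viable-cell prosubstrate reduction was read repeatedly over 40 h.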

[12] = A CellTox Green Cytotoxicity Assay to monitor cytotoxicity in HEK293 cells - 0 hour (AID 1224869); also: nearly all actives have a fitted effect of over 50% in size; also: potency is read from the fitted curve at half-maximal effect
In short: (§2)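 Real-time, in one plate: 600 HEK293 cells/well with dead-cell DNA dye, pinned compound after 5 h, 37 C incubation over 40 h; viable cells give no appreciable fluorescence.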

[13] = qHTS RealTime-Glo MT Cell Viability Assay in HepG2 cells - 40 hour (AID 1224870); also: nearly all actives have a fitted effect of over 50% in size; also: potency is read from the fitted curve at half-maximal effect
In short: (§3)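 HepG2 cells (600/well) mixed with RealTime-Glo MT reagent, settled 5 h at 37 C/5% CO2 before compound addition. Nonlytic NanoLuc luminescence from viable-cell prosubstrate reduction read repeatedly during 40 h treatment at 37 C.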

[14] = A CellTox Green Cytotoxicity Assay to monitor cytotoxicity in HEK293 cells - 40 hour (AID 1224871); also: nearly all actives have a fitted effect of over 45% in size; also: potency is read from the fitted curve at half-maximal effect
In short: as §2

[15] = qHTS RealTime-Glo MT Cell Viability Assay in HEK293 cells - 16 hour (AID 1224872); also: nearly all actives have a fitted effect of over 50% in size; also: potency is read from the fitted curve at half-maximal effect
In short: as §1

[16] = qHTS RealTime-Glo MT Cell Viability Assay in HepG2 cells - 8 hour (AID 1224873); also: nearly all actives have a fitted effect of over 55% in size; also: potency is read from the fitted curve at half-maximal effect
In short: as §3

[17] = qHTS RealTime-Glo MT Cell Viability Assay in HEK293 cells - 40 hour (AID 1224874); details: RealTime-Glo luminescence; max response: stronger effect = lower value; also: nearly all actives have a fitted effect of over 50% in size; also: potency is read from the fitted curve at half-maximal effect
In short: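 Kinetic, non-lysing viability readout. Seed HEK293 (600/well) with reagent, incubate 5 h at 37 C/5% CO2, pin 23 nL compound in DMSO, incubate at 37 C, read luminescence at 0, 8, 16, 24, 32, 40 h.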

[18] = target: Nuclear receptor subfamily 1 group I member 3 (Homo sapiens) (UniProt Q14994); assay: qHTS assay to identify small molecule antagonists of the constitutive androstane receptor (CAR) signaling pathway (AID 1224838); also: nearly all actives have a fitted effect of over 40% in size
In short: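 Inhibition of CITCO-driven (50 nM final) CYP2B6 reporter expression is measured in HepG2 cells stably carrying hCAR. Fifteen compound concentrations are applied for 24 h at 37 C, followed by luciferase luminescence.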

[19] = qHTS assay to identify small molecule agonists of H2AX (AID 1224845; active = well fitted activation curve with a large enough effect in the signal ratio in the repeat runs, not every such curve was filed as active; the % refers to the signal ratio; also: potency is read from the fitted curve at half-maximal effect)
In short: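 Wild-type CHO-K1 cells, plated overnight, exposed 3hr at 37C to 15 concentrations (0.76% DMSO final). Lysed, then HTRF anti-pH2AX (S139) cryptate and anti-H2AX-d2 antibodies, 24 hr room temperature; 665/620 nm emission read.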

[20] = qHTS assay to identify small molecule agonists of the estrogen related receptor (ERR) signaling pathway from Tox21 library (AID 1224849; calls by dose curve; also: nearly all actives have a fitted effect of over 15% in size); details: ERR reporter cell line, ONE-Glo luciferase, 18 h; at 92.4 µM (top of the series) unless noted
In short: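 Luciferase activity in ERR pathway reporter cells served as the agonist readout; exposure lasted 18 h at 37 C, with ONE-Glo detection after 30 min at room temperature.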
% is scaled to controls: 0 for no effect and ±100 for the full control effect.

Brc1cc(Br)cc(Br)c1
inactive: Potency [1] | Potency [2] | Potency [3] | Potency [4] | Potency [5] | Potency [6] | Potency [7] | Potency [8] | Potency [9] | Potency [10] | Potency [11] | Potency [12] | Potency [13] | Potency [14] | Potency [15] | Potency [16] | max response [17] 0.239%

O=C(Cl)c1ccc(Cl)cc1Cl
active: Potency [19] 101 µM | Potency [14] 49 µM
inactive: Potency [18] | Potency [1] | Potency [6] | Potency [7] | Potency [8] | Potency [12] | Potency [16]

CC(CC(C)(C)C)CC(C)(C)CC(C)(C)C (stereo not drawn)
inactive: Potency [1] | Potency [2] | Potency [5] | Potency [6] | Potency [19] | Potency [7] | Potency [8] | Potency [10] | Potency [11] | Potency [12] | Potency [14] | Potency [15] | Potency [16] | max response [17] 3.32%

N#CCCOCCC#N
inactive: Potency [18] | Potency [2] | Potency [4] | Potency [7] | Potency [8] | Potency [9] | activity change, positive = activation [20] 1.08% | Potency [10] | Potency [11] | Potency [12] | Potency [14] | Potency [15] | Potency [16]

C/C(=N\[Si](C)(C)C)O[Si](C)(C)C
inactive: Potency [1] | Potency [2] | Potency [6] | Potency [19] | Potency [7] | Potency [8] | Potency [10] | Potency [11] | Potency [12] | Potency [13] | Potency [14] | Potency [15] | max response [17] -1.35%

Cc1ccc2sc3cccc(C)c3c2c1
inactive: Potency [2] | Potency [5] | Potency [19] | Potency [7] | Potency [8] | Potency [10] | Potency [11] | Potency [12] | Potency [13] | Potency [14] | Potency [15] | Potency [16] | max response [17] 12.7%
active: Potency [1] 27.3 µM

Cc1cc(C)c(O)c(C(C)(C)C)c1
active: Potency [8] 113 µM | Potency [14] 34.7 µM
inactive: Potency [1] | Potency [4] | Potency [6] | Potency [7] | Potency [9] | activity change, positive = activation [20] 1.52% | Potency [10] | Potency [11] | Potency [12] | Potency [13] | Potency [15] | Potency [16] | max response [17] -8.82%

Nc1ccc2c(S(=O)(=O)O)cccc2c1S(=O)(=O)O
inactive: Potency [2] | Potency [3] | Potency [4] | Potency [5] | Potency [6] | Potency [7] | Potency [8] | Potency [9] | activity change, positive = activation [20] -1.51% [at 42.5 µM] | Potency [10] | Potency [11] | Potency [12] | Potency [13] | Potency [14] | Potency [15] | Potency [16] | max response [17] 5.38%

C/C=C/C(=O)OCC(C)C
inactive: Potency [2] | Potency [5] | Potency [6] | Potency [19] | Potency [7] | Potency [8] | Potency [10] | Potency [11] | Potency [12] | Potency [13] | Potency [14] | Potency [15]

CCC(C)(C)c1ccc(CC(C)CN2C[C@@H](C)O[C@@H](C)C2)cc1 (stereo partly drawn)
inactive: Potency [1] | Potency [3] | Potency [4] | activity change, positive = activation [20] -22.5% [at 42.5 µM] | Potency [10] | Potency [11] | Potency [12] | Potency [13] | Potency [15] | Potency [16] | max response [17] -25.5%
active: Potency [6] 23.9 µM | Potency [8] 55.2 µM | Potency [14] 23.9 µM

CC(c1cc(C(C)(C)C)cc(C(C)(C)C)c1O)c1cc(C(C)(C)C)cc(C(C)(C)C)c1O
active: Potency [17] 19.5 µM
inactive: Potency [2] | Potency [3] | Potency [4] | Potency [5] | Potency [7] | Potency [8] | activity change, positive = activation [20] -15.4% | Potency [10] | Potency [12] | Potency [13] | Potency [14] | Potency [16]

O=C1OC2(c3ccccc31)c1ccc(O)c(Br)c1Oc1c2ccc(O)c1Br
active: Potency [12] 6.16 µM
inactive: Potency [1] | Potency [3] | Potency [4] | Potency [6] | Potency [8] | Potency [9] | activity change, positive = activation [20] -9.26% | Potency [10] | Potency [11] | Potency [13]

CCOC(=O)[C@H](C)O
inactive: Potency [1] | Potency [2] | Potency [19] | Potency [7] | Potency [8] | Potency [10] | Potency [11] | Potency [12] | Potency [13] | Potency [14] | Potency [15] | Potency [16] | max response [17] 7.55%

CCc1cccc(CC)c1
inactive: Potency [2] | Potency [4] | Potency [6] | Potency [19] | Potency [7] | Potency [8] | Potency [9] | activity change, positive = activation [20] -2.59% | Potency [10] | Potency [12] | Potency [13] | Potency [14] | Potency [15] | Potency [16] | max response [17] 23.9%

CC/C(=C(/c1ccc(O)cc1)c1ccc(OCCN(C)C)cc1)c1ccccc1
inactive: Potency [1] | Potency [4] | activity change, positive = activation [20] -77.3% [at 42.5 µM] | Potency [12]
active: Potency [8] 41.9 µM | Potency [9] 18 µM | Potency [10] 18.2 µM | Potency [11] 9.11 µM | Potency [13] 12.9 µM | Potency [14] 20.4 µM | Potency [15] 12.9 µM | Potency [16] 28.8 µM | Potency [17] 8.12 µM
